# Measured values published in the supplement of paper PMC3334620.
# Over roughly 33,000 sequences, “E-score (-0.5 to 0.5)” has its median near -0.016; the highest 2% begin near 0.31. Only a selection was taken, and the highest values are over-represented in it overall.
# Target: Cst6 (UniProt P40535)
# Assay: PBM E-score (8-mer binding enrichment) (E-score (-0.5 to 0.5)); higher = stronger / more preferred TF binding
# Details: protein concentration: 200 nM; construct: GST-DNA-binding domain
# Protocol: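 Universal 'all 10-mer' protein binding microarrays (Agilent AMADID 015681) probed with GST-tagged S. cerevisiae TFs (full-length or DBD) made by in vitro transcription/translation (PURExpress), about 100-200 nM. Bound TF was detected with fluorescent anti-GST. Each ungapped 8-mer (which stands for itself and its reverse complement) is scored by the PBM enrichment score (E-score), a modified Wilcoxon-Mann-Whitney statistic from -0.5 to +0.5, computed with the Universal PBM Analysis Suite. Scale: above 0.35 generally sequence-specific binding.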
# Sequence of UniProt P40535 (P40535 whole entry): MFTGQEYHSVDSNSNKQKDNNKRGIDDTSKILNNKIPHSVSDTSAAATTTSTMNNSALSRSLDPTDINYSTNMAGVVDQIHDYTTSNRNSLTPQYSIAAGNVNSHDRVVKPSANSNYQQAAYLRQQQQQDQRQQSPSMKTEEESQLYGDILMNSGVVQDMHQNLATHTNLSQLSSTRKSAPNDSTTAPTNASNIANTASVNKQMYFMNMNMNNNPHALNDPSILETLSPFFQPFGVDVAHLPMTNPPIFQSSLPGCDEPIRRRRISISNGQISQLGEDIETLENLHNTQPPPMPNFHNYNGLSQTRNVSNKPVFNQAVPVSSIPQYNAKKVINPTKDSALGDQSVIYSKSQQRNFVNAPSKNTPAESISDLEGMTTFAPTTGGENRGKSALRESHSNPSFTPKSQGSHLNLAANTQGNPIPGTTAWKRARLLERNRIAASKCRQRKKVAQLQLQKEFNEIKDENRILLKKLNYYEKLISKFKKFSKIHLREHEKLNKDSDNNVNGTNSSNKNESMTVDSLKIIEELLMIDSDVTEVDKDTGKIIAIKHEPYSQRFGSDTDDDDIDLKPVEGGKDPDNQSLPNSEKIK
row,Sequence,PBM E-score
1,GCTAATTA,0.166
2,CGAGGACG,-0.269
3,ATGTCGTG,0.0262
4,ACGTATAA,0.309
5,CAGATGAC,0.383
6,GAGGAGGA,-0.288
7,AAAATCGG,-0.00802
8,ATAATATG,0.273
9,TTTAAAAA,0.0985
10,AGCCTGAA,-0.0532
11,ATAATCAA,0.16
12,ACGTTTCT,-0.0531
13,GTGCGTCA,0.432
14,AACTGAAG,0.0725
15,CATTGAGG,-0.0774
16,AATTACAG,0.15
17,CGCAATTA,0.18
18,CATGCGGC,0.33
19,CCGAGGCG,0.0158
20,AGTTGATA,0.103
21,GCATTAAA,0.163
22,AAGCCCGG,-0.209
23,GGTCACGA,0.0109
24,AATACGCA,0.124
25,CGTAATAA,0.325

row,Sequence,PBM E-score
1,AATTACCC,0.0706
2,CATGACAG,0.118
3,CGGACATC,-0.196
4,ACGTAAGC,0.381
5,GAGTCCGA,-0.0585
6,GGGACTCA,-0.353
7,CCATATTA,0.0718
8,AGCAAGCA,-0.252
9,ATTACGTG,0.46
10,TATGATAA,0.251
11,GCGGCGCA,0.197
12,GATCACTA,0.0963
13,CCTAGTAA,-0.194
14,ATCAGTGA,0.136
15,CAGGTTAG,-0.116
16,CTTGCAGA,-0.138
17,CTTAGCAA,-0.0618
18,AACGTCAA,0.401
19,CATTGCCC,-0.241
20,CGACGTCC,-0.0701
21,TACGTAGA,0.224
22,CGTCTACC,-0.0234
23,GGACGAAA,0.0732
24,TTAATAAA,0.307
25,CGATATCA,0.145

row,Sequence,PBM E-score
1,CACGTCTG,0.0582
2,ATGTATGA,0.336
3,AAGCGTCA,0.336
4,CCATGGCG,0.102
5,GCGACGGA,-0.224
6,AGGCGCCA,0.0572
7,ATCGTCAG,0.131
8,CCAAGCGA,-0.309
9,ACGGTCTA,-0.0035
10,CGCCAGTA,-0.0657
11,CAGGGCCC,-0.335
12,AGAAAAAT,0.17
13,AACGTACT,0.0968
14,GCGCGTCC,-0.198
15,CTAAATTA,0.262
16,AATGCACG,0.0682
17,CAGCTGCC,-0.146
18,ACTCGCCA,-0.037
19,CTTTAGAA,0.0739
20,CTGTCACA,0.0581
21,CCACCCGA,-0.0893
22,GGATGACA,0.287
23,TCGTCAAA,0.195
24,GCACTGTA,-0.00858
25,ACATCACG,0.303

row,Sequence,PBM E-score
1,TAACGTGA,0.284
2,ACGGATTC,0.0332
3,GCGCGCGC,0.345
4,CCCAGTAC,-0.202
5,GACCTAAC,0.0894
6,ACGTTAGG,0.112
7,GAGCGTCA,0.271
8,GTTACGTA,0.46
9,CAGATTGC,-0.0228
10,AATTACAC,0.116
11,CACGTATA,0.167
12,TACGTCAA,0.484
13,GTTATAAA,0.269
14,CATTTATC,0.151
15,CCTGACGA,0.182
16,AGGGTAGC,-0.17
17,GTCATATA,0.377
18,ATACGTCC,0.061
19,CGATGAAG,0.0389
20,AAACGTCA,0.463
21,CGTGACAA,0.108
22,CTCATGAG,0.079
23,GGTACACC,-0.287
24,CATAGACC,-0.13
25,AAGTCAGT,0.0407

row,Sequence,PBM E-score
1,AAAATCGA,0.106
2,CGTCAATC,0.337
3,ACTAGCCC,-0.0733
4,CGTATGGC,0.23
5,GCCTTAAA,0.151
6,CATTGTCC,-0.0804
7,GCCGGCAA,-0.108
8,CAGATACG,0.0888
9,AGCTGACC,-0.126
10,ATCTGGAA,0.184
11,CATTCCAG,-0.0492
12,CACTAATA,0.211
13,AGCCGACC,-0.292
14,TCGCGCGA,0.169
15,ATTACACG,0.205
16,GCGCCAAA,-0.042
17,ATTACACA,0.318
18,AGAGTCAT,-0.0245
19,CGTGACGA,0.386
20,TATTTAAA,0.308
21,GGAAGTCA,-0.14
22,CCCAATCG,-0.0318
23,CGCGGCGA,0.27
24,CCGGCATA,-0.15
25,AAGCACGT,0.0741

row,Sequence,PBM E-score
1,CGAATGAC,0.348
2,ACAAGAAA,0.237
3,ATGATAAA,0.307
4,CGCCCGCC,-0.129
5,CGTCGTCA,0.258
6,CGTCAACA,0.407
7,CGGGTTCA,-0.134
8,ACTACGTG,-0.0819
9,ATTCGTCA,0.423
10,AACATCAT,0.378
11,GGCAGGAA,-0.21
12,CCGTAAGC,-0.0303
13,GCGTCACC,0.448
14,GCGACGTA,0.219
15,CGTCATTA,0.477
16,GCCAAAAC,0.00644
17,ACGACGCG,0.127
18,ATAAGAAA,0.327
19,ACTGACGA,0.201
20,AGCACGGC,0.198
21,GCCATCAC,0.0711
22,GCCGTGCC,0.308
23,AGCGGCAC,0.123
24,GAGGGCTA,-0.27
25,CTTCCAAC,-0.0988

row,Sequence,PBM E-score
1,AATTCGTC,0.316
2,AGCACCTA,-0.227
3,CAGCGGTA,0.0522
4,AAGTCATC,0.114
5,AGGATACC,-0.251
6,ACGTAACA,0.386
7,CCATTACA,0.225
8,CACATCAC,0.217
9,ATGATCAT,0.198
10,CTCATCCA,0.0578
11,CACGGCAA,0.302
12,CGGCCTCA,-0.0129
13,CGTCACAA,0.4
14,CTTGACGC,0.214
15,ATTATAAG,0.182
16,GCGTGACA,0.255
17,CCAGTTCA,0.0369
18,ATGACGGG,0.258
19,GATAACCA,-0.0596
20,AAGCCTGT,-0.0963
21,GAACGTTA,-0.124
22,TGCCTAAA,0.0602
23,TACGAAAA,0.233
24,TATAATCA,0.308
25,AGGGCGCA,-0.0682

row,Sequence,PBM E-score
1,CGGATGAG,-0.135
2,GTGACTCA,0.228
3,GCTCGTCA,0.238
4,ATGACGCC,0.442
5,TATATAAA,0.298
6,GCACTCTA,-0.0783
7,CTGATGAC,0.292
8,ACATCCCC,-0.119
9,ACAGGCCA,-0.202
10,GTCATACA,0.317
11,GGGACGCA,-0.173
12,TAAAGTCA,0.0375
13,AAGCTTGA,-0.0535
14,CGTTCTTA,0.0793
15,ATATGTCA,0.404
16,AAGACGTA,0.215
17,GGTGGAGA,-0.338
18,CAATGATC,0.095
19,AAATCATC,0.175
20,AATAGCCC,-0.132
21,CCTTGGCA,-0.209
22,AGGGCATA,0.0409
23,GAGTTACC,-0.0903
24,ATGATGAC,0.378
25,CGTCGGAC,-0.178

row,Sequence,PBM E-score
1,ATGCCGTC,0.323
2,GAACGGTC,-0.223
3,CTATATAA,0.147
4,CACACAGG,0.0469
5,ATGATGTA,0.462
6,GGTACGAA,0.0828
7,GTCATTTA,0.368
8,AAGCCATG,-0.124
9,CCGATGTA,-0.0196
10,ACTACGTA,0.343
11,GACAGAAC,0.0521
12,ATGTTTCG,0.263
13,CGCCATGC,0.0733
14,GAAATAAC,0.148
15,CGACAAAA,0.163
16,CCGGTGAG,-0.116
17,AAAAATTC,0.186
18,TGCCATAA,0.00753
19,ATGACAAC,0.302
20,ATGACAGG,0.0675
21,CCATTGCC,0.0353
22,CATCGTCA,0.372
23,GGAGATTA,0.13
24,AGTCACCC,0.117
25,CAATGACA,0.341

row,Sequence,PBM E-score
1,ACTCGTCT,-0.018
2,CTACCACA,-0.155
3,AAATTAAT,0.248
4,GCCAACGC,-0.0319
5,ATGCGGCC,0.0608
6,AGGTCATC,0.231
7,ATGCATCG,-0.00649
8,AACTGAGC,-0.152
9,AGTTGCTG,-0.0492
10,CAAAAGAA,0.239
11,TGACGCAA,0.489
12,TCGCGCCA,-0.0121
13,ATTGATTC,0.178
14,GGTTGCAC,-0.136
15,ACTCCGAA,-0.169
16,CCGCAACA,0.113
17,CCCGGTGC,-0.264
18,ACGTAATC,0.484
19,ACGCAATG,0.24
20,GCACTAAC,-0.119
21,CAGCCAAC,-0.13
22,CCTAATTA,-0.00674
23,CAGGTGAC,0.258
24,ACCGTGAC,0.291
25,ATAGCGGA,-0.107

row,Sequence,PBM E-score
1,ATATTACA,0.248
2,GCACGCAA,-0.0783
3,AATCATCA,0.308
4,ATTTTCTG,0.115
5,AATCAGCT,0.186
6,ATGACGAC,0.431
7,AGTTTGAC,0.0432
8,AATCACCA,0.169
9,AATTATCA,0.356
10,CGATACTA,0.1
11,ATAGAAGG,-0.208
12,CACTTACC,0.0685
13,ACAATTAT,0.289
14,AATTGTCG,0.0471
15,AGGTTGAC,0.0459
16,ACCGTAAC,-0.0255
17,CATAGTAA,0.313
18,GGTCACAA,-0.0375
19,AAAAATTA,0.333
20,AAATACAA,0.321
21,AATATTAC,0.241
22,ACTCTTGA,-0.103
23,GGGCGGGA,-0.0359
24,ACGGCACC,0.391
25,ATTACGCC,0.254

row,Sequence,PBM E-score
1,TGCACCAA,-0.0568
2,AGTCATTC,0.0571
3,ATCCCGAA,0.00888
4,TGACATCA,0.496
5,CTCCTCAG,-0.231
6,CCATTACC,-0.00808
7,GATGATAA,0.257
8,CACGTAAG,0.292
9,TATCGTGA,0.0604
10,ACGGCGTA,0.358
11,GAACCGCC,-0.092
12,ATGACACA,0.349
13,ATGTTGAA,0.104
14,CGCCCCAA,0.0361
15,ACGGTGAG,-0.0622
16,CGTATTGC,0.0567
17,GGACGGGA,-0.285
18,AGGTCAAG,-0.0961
19,ATAATTTA,0.304
20,GTACGTTA,0.124
21,AGGTAAAT,0.0678
22,TAACGTCA,0.489
23,AAGACGCC,-0.00396
24,ATGATGCC,0.347
25,CATGACGA,0.438

row,Sequence,PBM E-score
1,AGTATATC,0.0089
2,AGACATCA,0.0931
3,CGACGTAC,0.139
4,ATATTTTA,0.233
5,ACACGGCG,0.394
6,CACTTACA,0.173
7,CAAACGTC,0.137
8,CCGTCAGA,-0.0924
9,CCGTCGAA,0.0203
10,ATGTCATC,0.432
11,AGATGACG,0.473
12,GATGACCC,-0.0821
13,CATGCCCC,-0.109
14,GGGGTAAA,0.0414
15,CATCATAG,0.326
16,AAGAATTG,0.182
17,ATCGCGTG,0.0786
18,AATAATAC,0.197
19,ATCGACGA,0.00463
20,CAATGACC,0.148
21,CCGGATTC,-0.172
22,ACATCATA,0.443
23,GTGCTTAA,0.0338
24,CCGGTGAC,0.335
25,ACTCACCA,0.043

row,Sequence,PBM E-score
1,CGAAGTCA,0.0581
2,GCATATAA,0.166
3,GTCATAAA,0.331
4,AGACCTAC,-0.227
5,CTGCTAAG,-0.279
6,GTTGCCCA,-0.135
7,AGTCTCAA,-0.217
8,AACTAAGG,0.0828
9,GTAACGTA,0.302
10,AACGCACG,0.179
11,AATGATGA,0.334
12,AACGTAAC,0.329
13,CCGTCACA,0.139
14,AGAACAAA,0.34
15,TAATGTCA,0.356
16,ATACCCTG,-0.0744
17,TCGGCGCA,0.071
18,AGGACGCC,-0.147
19,TAACGTAA,0.452
20,ACGGCAAA,0.28
